The text below walks through data of PubChem BioAssay AID1276 (Columbia University Molecular Screening Center, 2008).

The whole screen tested about 190,000 compounds, of which about 2,000 (1.1%) were called active.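 How the source made its calls: active means activation above a set limit, based on mean plus 3 SD of controls (cut at about 140% in these data); inconclusive means one replicate above the limit, the other below; inactive means the rest.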 The entries come from a sample that favours actives as a whole.

A short description of the assay: activators of APP 5'UTR luciferase reporter, primary screen, SH-SY5Y cells (AID 1276). Particulars: SH-SY5Y APP 5'UTR luciferase reporter, luminescence; at 2 µM; active compounds read high; zero percent = DMSO vehicle wells. Background: In a reporter assay the amount or activity of a reporter protein is the signal.
As for `O=C(NCCOc1ccccc1)c1ccccc1`, the activation was 123% (inactive).

For the molecule `C/C(=N/NC(=S)Nc1ccccc1)c1ccc2c(c1)OCO2`, the activation is 11.9% (inactive).

Turning to `C(=N\Nc1ccc2ccccc2n1)/c1ccc2c(c1)OCO2`, the activation was 227% (active).

Regarding `COc1ccc(-n2ncc3c(N4CCc5ccccc54)ncnc32)cc1`, the activation was 204% (active).

Turning to `COc1ccc(Br)cc1C(=O)NC(=S)Nc1cc(-c2nc3ccccc3[nH]2)ccc1C`, the activation was 21.4% (inactive).

With `O=C(Nc1ccn(Cc2ccc(F)cc2)n1)c1ccncc1`, the activation was -11.3% (inactive).

For `Cc1ccc(S(=O)(=O)/N=C(/Nc2ccc3[nH]c(=O)[nH]c3c2)c2ccccc2)cc1`, the activation was -13.5% (inactive).

Take `O=C(Nc1ccc2nc3n(c(=O)c2c1)CCCCC3)c1ccccc1Cl`: the activation was 22% (inactive).

On to `O=C(O)CSCc1nc2ccccc2s1`, for which the activation was -3.48% (inactive).

`Cc1ccc(-n2c(C)cc(C(=O)CN3C(=O)C(=O)N(C4CCCC4)C3=O)c2C)cc1`: the activation was -9.76% (inactive).

Turning to `CC(C)C(=O)OCC(=O)Nc1ccc2c(c1)CCC2`, the activation is 5.67% (inactive).

For `CC(=O)n1cc([C@H]2C=C(C(=O)N3CCOCC3)O[C@@H](OCc3ccc(CO)cc3)C2)c2ccccc21`, the activation is 3.91% (inactive).

As for `CC(NC(=S)Nc1ccc(OC(F)F)cc1)c1ccc(F)cc1` (stereo not given), the activation was -4.54% (inactive).

Take `Cc1ccc(NC(=O)COC(=O)CCc2nc3ccccc3n2-c2ccccc2)c(C)c1`: the activation was 11.8% (inactive).

For `COc1ccc(Nc2nc(-c3ccccc3)cs2)cc1`, the activation was 148% (active).

As for `CCOc1ccc(CN2CCN(Cc3ccon3)CC2CCO)cc1` (stereo not given), the activation is 7.1% (inactive).

As to `O=C(O)c1ccc2c(c1)C(=O)N(NC(=O)c1ccc(O)cc1)C2=O`, the activation was -2.99% (inactive).

`O=C(O)c1cccc(N2C(=O)Nc3ccccc3N2O)c1`: the activation was 27.8% (inactive).

On to `CC(C)c1ccc(NC(=O)NC2CCCCC2)cc1`, for which the activation is 139% (active).

Turning to `COc1ccc(-c2csc(Nc3ccc(O)cc3)n2)cc1`, the activation was 120% (inactive).

Consider `C/C(=N\Nc1nc(Nc2ccccc2)nc(N2CCOCC2)n1)c1cccs1`, for which the activation was -7.91% (inactive).

With `COC(=O)c1ccc(NC(=O)c2ccco2)cc1`, the activation was 120% (inactive).

Regarding `O=C(CSc1nc2ccccc2[nH]1)c1cccs1`, the activation is 162% (active).

As for `CCn1ccnc1CN(C)Cc1nc(-c2ccc3c(c2)OCO3)no1`, the activation was 14.5% (inactive).

On to `c1ccc(-c2[nH]ncc2-c2nc3ccccc3[nH]2)cc1`, for which the activation was -1.2% (inactive).

As to `COc1cccc(-c2nc(S(=O)(=O)c3ccccc3)c(N3CCOCC3)o2)c1`, the activation was 10.7% (inactive).

With `O=C1CC(c2ccccc2)=NN1c1ccc([N+](=O)[O-])cc1`, the activation was -12.9% (inactive).

Take `OCC1(Cc2ccccc2)CCN(Cc2cc3ccccc3o2)CC1`: the activation is -8.13% (inactive).

Turning to `COc1ccc(C(=O)NC2CCN(C(=S)Nc3ccccc3)CC2)cc1`, the activation was -16.7% (inactive).

On to `Cc1cccc(OCCC(=O)Nc2cc(S(=O)(=O)N3CCCCC3)ccc2N2CCOCC2)c1`, for which the activation is 11.1% (inactive).

As for `O=C(CSc1nnc(SCc2ccc(Cl)cc2)s1)N/N=C/c1ccccc1Cl`, the activation was -2.73% (inactive).

For `Fc1ccc2nc(N3CCCCC3)sc2c1`, the activation was 112% (inactive).

For the molecule `Cc1ccc(C(=O)OCc2nc(N)nc(Nc3ccccc3C)n2)cc1`, the activation was -2.39% (inactive).

As for `Cc1cnc(C(=O)N2CCCC(C(=O)c3ccc(C(F)(F)F)cc3)C2)cn1` (stereo not given), the activation was 23% (inactive).

`CC[n+]1c(C)n(-c2ccccc2)c2ccc(NC(C)=O)cc21`: the activation is 19.1% (inactive).

`CCC(=O)N(Cc1cc2ccccc2[nH]c1=O)c1ccc(OC)cc1`: the activation is -4.49% (inactive).

In the case of `COc1ccc(-c2nc3cc([N+](=O)[O-])ccc3o2)cc1OC`, the activation is 20.2% (inactive).

On to `O=C(Nc1ccc(Cl)cn1)Nc1cccs1`, for which the activation was 25.6% (inactive).

Regarding `Cc1ccc(NC(=S)N2CCN(c3ncccn3)CC2)cc1C`, the activation is 2.51% (inactive).

On to `Clc1ccc(Nc2nc(-c3cccs3)cs2)nc1`, for which the activation was 135% (active).

For the molecule `COc1cccc(/C=C/c2ccc3ccccc3n2)c1OC(C)=O`, the activation was 131% (inactive).

For the molecule `O=C(O)c1ccc2c(c1)C(=O)N(c1ccc(/C=C/C(=O)c3ccccc3)cc1)C2=O`, the activation is 19.3% (inactive).

Regarding `Nc1ccc(-c2nnc(-c3ccc(-c4ccccc4)cc3)o2)cc1`, the activation is 79.7% (inactive).

In the case of `O=C(c1cc(-c2cccs2)on1)N1CCCCC1`, the activation was 138% (active).

Consider `O=C(Nc1ccc(Oc2ccccc2)cc1)c1ccco1`, for which the activation is 163% (active).

On to `Cc1cccc(-n2ncc3c(N4CCc5ccccc54)ncnc32)c1`, for which the activation is 25.5% (inactive).

As for `O=C(Nc1nc2ccccc2s1)c1ccc2c(c1)OCO2`, the activation was 183% (active).

As for `O=c1oc2ccccc2cc1-c1csc(Nc2ccc(O)cc2)n1`, the activation was 61% (inactive).

As for `COc1ccc2nc(SCc3ccccc3)nc(C)c2c1`, the activation is 170% (active).

`O=S(=O)(Nc1ccccn1)c1cccc(S(=O)(=O)c2ccc(Cl)cc2)c1`: the activation is 8.9% (inactive).

As for `COc1ccc(CCNc2nc(-c3cccc(NC(C)=O)c3)cs2)cc1OC`, the activation is 13% (inactive).

Take `CCn1c2ccccc2c2cc(CC(N)=O)ccc21`: the activation is -15% (inactive).

Turning to `NS(=O)(=O)c1ccc(Nc2nc(-c3ccccc3)cs2)cc1`, the activation is 52.2% (inactive).

Regarding `Cc1cc([N+](=O)[O-])ccc1NC1CCCC1`, the activation was -0.84% (inactive).

Consider `C/C(=N\Nc1nc2ccccc2[nH]1)c1cccs1`, for which the activation is 150% (active).

In the case of `COc1cccc(-c2nc3cc(C)ccc3o2)c1`, the activation is 172% (active).

With `CC1Cc2ccccc2N1C(=O)CSc1nnc(C2CC2)n1C` (stereo not given), the activation was 23.3% (inactive).

With `O=C(CN1CCN(c2ncccn2)CC1)Nc1ccccc1C(F)(F)F`, the activation was -6.86% (inactive).

For `CC(Nc1ccccc1)c1cccnc1` (stereo not given), the activation was -12.4% (inactive).

With `Cc1cc(O)c(NC(=O)c2ccc(C)c([N+](=O)[O-])c2)cc1C`, the activation is 142% (active).

Turning to `Cc1ccc(C(=O)N2CCN(S(=O)(=O)N3CCOCC3)CC2)cc1`, the activation was 0.65% (inactive).

For `O=C(Cc1ccc(F)cc1)N/N=C/c1ccc2c(c1)OCO2`, the activation is 42.8% (inactive).

Take `O=C(O)c1ccc(NC(=O)c2cn(-c3ccccc3)nc2-c2ccc(Cl)cc2)cc1`: the activation is 8.51% (inactive).

For `Cc1cc(CNCc2c(C(=O)N(C)Cc3ccccc3)nc3ccccn23)nn1C`, the activation is 7.64% (inactive).

Regarding `CN(C)S(=O)(=O)c1ccc2oc(SCC(=O)Nc3ccccc3F)nc2c1`, the activation was 135% (active).

As for `CCN(CC)c1ccc2c(Nc3ccccc3)c(C=O)c(=O)oc2c1`, the activation is -11.3% (inactive).

Consider `O=C(Nc1ccc(NC(=O)c2cccs2)cn1)c1ccco1`, for which the activation was 148% (active).

On to `CCC(C)NCC(=O)Nc1ccc([N+](=O)[O-])cc1C(=O)Nc1ccccc1F` (stereo not given), for which the activation was -0.05% (inactive).

With `COc1ccccc1NC(=O)c1ccc(C)s1`, the activation was 141% (active).

For the molecule `CSc1ncccc1C(=O)Nc1nc2ccc(F)cc2s1`, the activation was 52.4% (inactive).

As to `COc1ccccc1CNC(=O)c1ccc(SC)cc1OC`, the activation was -5.82% (inactive).

For the molecule `CCC(C)NC(=O)Cn1nc(C(F)(F)F)c2c1CCC2` (stereo not given), the activation is -3.33% (inactive).

For `COC(=O)c1ccc(/C=N/N2C(C)CCCC2C)cc1` (stereo not given), the activation is 53% (inactive).

For `CC1=CC=CC2=N/C(=N\S(=O)(=O)c3ccc(F)cc3F)c3ccccc3CN12`, the activation was 27% (inactive).

As to `CCOC(=O)c1ccc(NC2Nc3cc(C)nn3S2)cc1` (stereo not given), the activation is 4.66% (inactive).

With `O=C(O)/C=C/c1cn(-c2ccccc2)nc1-c1cccs1`, the activation is -9.09% (inactive).

In the case of `CCNc1nc(-c2cc3ccccc3o2)cs1`, the activation is 188% (active).

`COC(=O)c1c(NC(C)=O)sc(C(=O)Nc2ccccc2OC)c1C`: the activation is 2.59% (inactive).

In the case of `Cc1ccc(OCC(=O)Nc2ccc(S(=O)(=O)Nc3ccccn3)cc2)cc1`, the activation is 0.31% (inactive).

Regarding `CCOC(=O)c1c(/N=C/C2C(=O)CC(C)(C)CC2=O)sc(C)c1C`, the activation was 2.63% (inactive).

As for `COc1ccccc1/C=N\Nc1cc(C)nc(-n2nc(C)cc2C)n1`, the activation is -3.23% (inactive).

Turning to `O=C(C1CCCO1)N(c1ccc(F)cc1)C1C=CS(=O)(=O)C1` (stereo not given), the activation was 5.93% (inactive).

In the case of `CCN1CCC2(CCN(Cc3cn[nH]c3-c3ccc(OC)c(F)c3)C2)C1` (stereo not given), the activation was -14.3% (inactive).

Regarding `CCN(CC(=O)Nc1ccc(Cl)c(S(=O)(=O)N(C)C)c1)Cc1nc2ccccc2c(=O)[nH]1`, the activation is -2.77% (inactive).

With `Cc1c(C2=CCN(S(=O)(=O)c3ccc(Cl)cc3)CC2)c2ccccc2n1C`, the activation is -2.27% (inactive).

On to `CCCCN(C(=O)COc1ccc(NC(C)=O)cc1)C1CCS(=O)(=O)C1` (stereo not given), for which the activation was 6.89% (inactive).

For the molecule `O=C(Nc1cccc(S(=O)(=O)Nc2ccc(Cl)cc2)c1)c1ccc2c(c1)OCCO2`, the activation was -20.6% (inactive).

Regarding `CCn1c(SCc2cc(=O)n3ccsc3n2)nc2ccccc21`, the activation is -4.54% (inactive).

Consider `COc1ccc(C(=O)Nc2nncs2)c(OC)c1`, for which the activation was 31.6% (inactive).

Regarding `COC(c1ccccc1)c1nnc(CCC(=O)N2CCN(CCOc3ccccc3)CC2)o1` (stereo not given), the activation was -7.19% (inactive).

`Cc1cc(C)c2nc(SCC(=O)N(C)C3CCS(=O)(=O)C3)cc(C)c2c1` (stereo not given): the activation is 11.6% (inactive).

`O=C(CSc1ccccc1)Nc1ccc(C(=O)Nc2cccc(O)c2)cc1`: the activation was 37.6% (inactive).

`Cc1ccc(-n2cc3ccc([N+](=O)[O-])cc3n2)cc1`: the activation was 179% (active).

For the molecule `O=C(Nc1ccc(Cl)cn1)c1ccc2c(c1)OCCO2`, the activation was 199% (active).

Turning to `COc1ccc(/C=N/N=C/c2c[nH]c(=O)c(C#N)c2Nc2ccccc2)cc1`, the activation is -8.9% (inactive).

Turning to `COc1ccc(S(=O)(=O)N(C)C)cc1NC(=O)CSc1ncccn1`, the activation was -3.15% (inactive).

Turning to `O=C(NCCc1ccccn1)c1cc(-c2ccc(Cl)cc2)nc2ccccc12`, the activation was -9.75% (inactive).

For `COc1ccc(-c2nnc(SCC(=O)c3cccs3)o2)c(OC)c1`, the activation was 142% (active).

Take `Cc1cccc(N(CC(=O)Nc2ccc(-c3nc4ccc(C)cc4s3)cc2)S(C)(=O)=O)c1`: the activation is 104% (inactive).

Take `COc1cccc(N(C(=O)C2COc3ccccc3O2)C(C(=O)NC2CCCCC2)c2ccc(O)cc2)c1` (stereo not given): the activation is -0.98% (inactive).
